High-throughput results as filed in PubChem.
The list is not random: actives were taken first. Their share in the collection is about 21%.
Pf growth 48h = P. falciparum growth inhibition at 48 hours (one generation). P. falciparum luciferase growth in erythrocytes, 48 h. Potency, µM (top dose mostly 28.7 µM), for the others: at the highest dose activity change, negative = inhibition, hits mostly inhibitors. 310,000 compounds, 5.9% hits. AID 504832; active = well fitted inhibition curve with a large enough effect; inconclusive = small, poorly fitted or top-dose-only effect, or another doubt; inactive = no such curve, though single readings can be large or run the other way; also: potency is read from the fitted curve at half-maximal effect; % is scaled to controls: 0 for no effect and ±100 for the full control effect
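Luciferase-expressing P. falciparum in infected erythrocytes (2% hematocrit, 0.1% parasitemia final) in RPMI 1640/0.5% Albumax were exposed to compound for 48 hours at 37 C, 5% CO2; growth read as luminescence.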
NS1 function inh = influenza NS1 inhibition | Potency, µM (top dose mostly 46.1 µM), for the others: top-dose activity, positive = more growth | 270,000 compounds, 0.4% hits | AID 2326; also: potency is read from the fitted curve at half-maximal effect; actives are rising curves; nearly all actives have a fitted effect of over 50% in size
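Growth recovery, yeast-based: influenza A NS1 expressed in S. cerevisiae causes slow growth, and suppressors are detected by OD600. The parent strain without NS1 is used as positive control.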
Pf growth 96h = P. falciparum growth inhibition at 96 hours; Potency, µM (highest dose often 28.7 µM), inactives show top-dose activity change, negative = inhibition, hits mostly inhibitors; 320,000 compounds, 6.9% hits; P. falciparum luciferase reporter growth, 96 h; active = well fitted inhibition curve with a large enough effect; inconclusive = small, poorly fitted or top-dose-only effect, or another doubt; inactive = no such curve, though single readings can be large or run the other way; also: potency is read from the fitted curve at half-maximal effect; % is scaled to controls: 0 for no effect and ±100 for the full control effect
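Compounds incubated with erythrocytes infected by luciferase-expressing P. falciparum (2% hematocrit, 0.05% parasitemia final) for 96 hours, 37 C in 5% CO2. Growth inhibition scored as decreased luciferase luminescence.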
Cycloheximide cs = counter-screen hit for Shiga toxin inhibitors, cycloheximide; 300,000 compounds, 12% hits; cell reporter, cycloheximide protein synthesis inhibition counterscreen; max response, %; in the data active = max response mostly above about 13%, no sharp cut-off; inactive = mostly below about 14%; also: read at 38.3 µM for the half of the compounds with a filed dose; 0% is about no effect
SARS PLpro yeast = inhibitors of SARS-CoV papain-like protease in yeast | S. cerevisiae expressing SARS-CoV PLpro, growth rescue | Potency, µM (series often up to 32.9 µM), inactives show at the highest dose activity, positive = growth rescue, most hits filed as activators | 330,000 compounds, 0.19% hits | AID 485353; also: potency is read from the fitted curve at half-maximal effect; 0% is about no effect; nearly all actives have a fitted effect of over 55% in size
Shiga inhibitor = Shiga toxin inhibition | Vero cells, Shiga toxin protein synthesis inhibition reporter | inhibition, % at 38.7 µM | 290,000 compounds, 9.2% hits | AID 2315; in the data active = inhibition mostly above about 28%, no sharp cut-off; inactive = mostly below about 43%; also: 0% is about no effect
* marks the source's active call; other numbers are inactive results; ? = inconclusive; . = no result given; ! = not active in a repeat. Unless noted, calls follow the shape of the full dose curve.

SMILES | Pf growth 48h | NS1 function inh | Pf growth 96h | Cycloheximide cs | SARS PLpro yeast | Shiga inhibitor
COc1cccc(Nc2nc(CN3CCOCC3)nc3sc4c(c23)CCCC4)c1 | 15µM* | -1% | ? | -3 | 11% | -8
COc1cc(C(=O)NCCC(=O)N2CCC3(CC2)NCCc2[nH]cnc23)cc(OC)c1OC | -6% | -9% | 4% | -2 | 27% | -4
COc1ccc(C2=NN(C(=O)c3ccncc3)C(c3ccccc3O)C2)cc1 (stereo unspecified) | ? | -15% | ? | 10 | . | 14
CC(C(=O)NCCc1ccc(F)cc1)N1CCN(Cc2ccccc2)CC1 (stereo unspecified) | ? | . | 5.2µM* | 1 | -1% | -2
CC(C)CCC1(CCNC(=O)c2cccs2)CCOC(C)(C)C1 (stereo unspecified) | ? | -10% | -30% | -2 | -2% | 6
COc1ccc(CNC(=O)COc2ccc(S(=O)(=O)N3CCCCC3)cc2Cl)cc1 | 13µM* | -7% | -24% | -3 | 3% | -3
COC(=O)c1sc2nc(C)nc(SCC(=O)N3CCC(C(=O)O)CC3)c2c1C | 0% | ? | 6% | -2 | 3% | 20
COc1ccccc1CC(NC(C)=O)C(=O)NC1CCN(C(=O)c2ccc(C)cc2)CC1 (stereo unspecified) | 11% | -2% | ? | -2 | -2% | -6
Cn1nnc2cc(C(=O)Nc3cccnc3)ccc21 | 29% | 1% | . | 6 | 1% | 7
CCOCc1nnc(NC(=O)c2cccc(OC)c2)s1 | 34% | -8% | 88% | 25* | -1% | 57*
CN(C)CCCNC(=S)NCC(c1ccc(Cl)cc1Cl)c1c[nH]c2ccccc12 (stereo unspecified) | ? | 17% | 2.1µM* | -3 | -3% | -13
O=C1c2ccccc2C(=O)N1/N=C/c1ccc(O)c(O)c1 | -8% | 3% | -13% | 9 | 13% | 47*
COc1ccc(N2C(=O)c3ccccc3NC23CCC(C)CC3)cc1 (stereo unspecified) | 108% | 5% | . | 32* | 7% | 54
N#Cc1nc(-c2ccccc2Cl)oc1NCc1ccco1 | 1% | -29% | . | 22* | -25% | 47*
O=C(/C=C/Nc1ccc(F)c(Cl)c1)c1ccccc1 | 190% | -6% | 330% | 44* | 11% | 59*
CC(C)c1ccc(NC(=O)COc2ccccn2)cc1 | 100% | . | 182% | 45* | 0% | 84*
CCC(C)[C@@H](C(=O)Nc1ccc2c(c1)OCO2)N1Cc2ccccc2C1=O (stereo partly specified) | . | -24% | ? | 13 | 1% | 16
COc1cccc(C(=O)N2CCn3c2nc2ccccc23)c1 | 31% | 5% | ? | 24* | 1% | 34
CCOC(=O)c1sc(=NC(=O)c2ccccc2Br)n(C)c1C | 107% | 16% | 39% | 30* | 3% | 87*
CCn1nc(C)c(/C=N/NC(=O)c2ccoc2C)c1C | 207% | 13% | 357% | 25* | ? | 70
Cn1nccc1C(=O)NC1CC(C)(C)Cc2c1cnn2-c1ccc(F)cc1 (stereo unspecified) | -6% | -12% | 77% | 0 | ? | 28
O=C(NC(Cc1ccccc1)C(=O)O)/C(=C\c1ccc(Cl)cc1)NC(=O)c1ccco1 (stereo unspecified) | 2% | ? | 7% | -3 | -7% | -6
Cc1cc(C)n2c(Br)c(CSc3nc4ccccc4s3)nc2n1 | 27% | -2% | ? | 34* | ? | 17
